The values below come from PubChem BioAssay AID651956 (Broad Institute, 2012).

Entries with a potency or affinity are not part of this list. Records with an inconclusive call do not appear. Values without a mark were called inactive.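 Rule for the calls: active = in every test run, a fitted half-maximal concentration for signal decrease at or below twice the highest tested concentration; inconclusive = runs disagree, flat 30 to 70% decrease, or poor fit; inactive = the rest.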

The assay in a line: miR-122 activators in hepatoma reporter cells, dose response, cell-based, Huh7 psiCHECK-miR122, Renilla luciferase, cherry-picked (AID 651956).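 Note: Renilla luciferase from a miR-122 sensor reporter so lower signal means miR-122 activation; 0% = median neutral control wells and -100% = median positive control wells.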 To be noted: 48 h; series mostly up to 35 µM; activity change, negative = signal decrease: at the top concentration.
Regarding `COCCNC(=O)C[C@H]1CC[C@@H]2[C@@H](COc3ccc(NS(=O)(=O)c4ccc(Cl)cc4)cc3C(=O)N2C)O1`, the “activity change, negative = signal decrease” value is -22.1%. As for `COCC(=O)NC[C@H]1N[C@H](CO)[C@H]1c1ccc(C2=CCCC2)cc1`, the “activity change, negative = signal decrease” value was -37.9%. In the case of `CN1C(=O)c2cc(NC(=O)C3CC3)ccc2OC[C@@H]2O[C@H](CC(=O)NC3CCC3)CC[C@H]21`, the “activity change, negative = signal decrease” value is -26.3% [at 30 µM]. Next, `CC(=O)N1[C@H](CO)[C@H](c2ccccc2)[C@@H]1CN(C(=O)c1ccc(F)cc1)C(C)C`: 6.99%. The result for `Cc1nnsc1Sc1cccc(C(F)(F)F)c1` reads 39.2%; that for `Cc1nn(C)cc1NC(=O)C[C@H]1CC[C@H]2[C@H](COc3ccc(NC(=O)c4cccc(F)c4)cc3C(=O)N2C)O1`, 74.4%; that for `CN1C(=O)c2cc(NC(=O)c3cccs3)ccc2OC[C@@H]2O[C@H](CC(=O)NCC(F)(F)F)CC[C@H]21`, -19.1%. Regarding `Cc1ccc(OCCN2CCN(c3ncnc4sc(C)c(C)c34)CC2)cc1`, the “activity change, negative = signal decrease” value is -40.6%. Next, `CC(=O)Nc1ccc2c(c1)C(=O)N(C)[C@H]1CC[C@H](CC(=O)NC3CCCCC3)O[C@@H]1CO2`: -8.52%; `CO[C@H]1CN(C)C(=O)c2cc(NC(C)=O)ccc2OC[C@@H](C)N(C(=O)c2ccccn2)C[C@H]1C`: 111%; `COC(=O)C[C@@H]1CC[C@@H]2[C@@H](COc3ccc(NC(=O)c4cc(F)cc(F)c4)cc3C(=O)N2C)O1`: -26.7%.

In the case of `COC(=O)C[C@@H]1CC[C@@H]2[C@H](COc3ccc(NC(=O)c4ccc(F)c(F)c4)cc3C(=O)N2C)O1`, the “activity change, negative = signal decrease” value was -16%. Next, `COc1ccc2c(c1)C(C)=CC(C)(C)N2C(=O)CNCc1ccc2c(c1)OCO2`: -43.5%. The result for `Cc1nc(C)c(C(=O)Nc2ccc(Oc3ccccc3)cc2)o1` reads -16.7%; that for `O=C(NC[C@H]1[C@H](c2ccccc2)[C@@H](CO)N1Cc1ccccn1)C1CC1`, -15.8% [at 30 µM]; that for `CCCNC(=O)Nc1ccc2c(c1)C(=O)N(C)[C@@H]1CC[C@@H](CC(=O)NCC3CCCCC3)O[C@H]1CO2`, 71.2%.

`CCNC(=O)C[C@H]1CC[C@H]2[C@H](COc3ccc(NS(C)(=O)=O)cc3C(=O)N2C)O1`: the “activity change, negative = signal decrease” value was -8.52%. Next, `CC(=O)Oc1ccc2c(c1)C(=O)c1ccccc1CO2`: 46.6%; `COC(=O)C[C@H]1CC[C@@H]2[C@@H](COc3ccc(NC(=O)c4cscn4)cc3C(=O)N2C)O1`: -2.42%.

`CN(C(=O)c1ccccc1Cl)C1CCCCC1`: the “activity change, negative = signal decrease” value is -12.7%. The result for `COCC(=O)NC[C@H]1[C@@H](c2ccc(C3=CCCC3)cc2)[C@@H](CO)N1C(=O)C1CC1` reads 9.17%.

As to `N#CC1=C(N)Oc2c(ccc3cccnc23)C1c1ccccc1` (centres undefined), the “activity change, negative = signal decrease” value is 13.3%. The result for `Cc1cc(C(=O)Nc2ccc3c(c2)C(=O)N(C)[C@H]2CC[C@H](CC(=O)N[C@@H](C)c4ccccc4)O[C@H]2CO3)no1` reads 4.71%; that for `CN1C(=O)c2cc(NC(=O)c3cccs3)ccc2OC[C@@H]2O[C@@H](CC(=O)O)CC[C@H]21`, -15.8%; that for `Cc1cccc(NC(=O)Nc2ccc3c(c2)C(=O)N(C)[C@H]2CC[C@@H](CC(=O)NCc4ccccc4Cl)O[C@H]2CO3)c1`, 4.52%. Next, `COc1ccc(CNCCC(c2ccc(OC)cc2)c2ccccc2OC)cc1` (centres undefined): 68%; `Cc1cc(C)c2c(c1)/C(=C/C(=O)c1ccc(Br)s1)C(=O)N2`: 120%. The result for `CCNC(=O)C[C@H]1CC[C@@H]2[C@@H](COc3ccc(NC(=O)c4cccc(C(F)(F)F)c4)cc3C(=O)N2C)O1` reads 32.7%; that for `CC1(C)CC(=O)c2cnc(NC(=O)c3ccco3)nc2C1`, -17.7%; that for `COc1cccc(CNC(=O)C[C@H]2CC[C@@H]3[C@@H](COc4ccc(NC(C)=O)cc4C(=O)N3C)O2)c1`, 6.67%. As for `COCC(=O)N(C)C[C@@H]1[C@@H](c2ccccc2)[C@H](CO)N1C(=O)Cc1ccncc1`, the “activity change, negative = signal decrease” value is -13.1% [at 30 µM]. Next, `CCCNC(=O)C[C@H]1CC[C@@H]2[C@@H](COc3ccc(NC(=O)c4ccc5c(c4)OCO5)cc3C(=O)N2C)O1`: -39.9%; `CCC(=O)N1[C@H](CN(C(C)C)S(C)(=O)=O)[C@@H](c2ccccc2)[C@@H]1CO`: -31.1%. The result for `C[C@@H]1CN([C@@H](C)CO)S(=O)(=O)c2ccc(/C=C/c3ccccc3)cc2O[C@@H]1CN(C)C(=O)NC1CCCCC1` reads -109%. Turning to `O=c1c2cc(N3CCOCC3)ccc2[nH]c(=S)n1CCCN1CCCC1`, the “activity change, negative = signal decrease” value is -9.61%.

Consider `CCNC(=O)CCC(=O)Nc1cc(Cl)ccc1C`, for which the “activity change, negative = signal decrease” value was -22.6%. The result for `CCCNC(=O)N1[C@H](CO)[C@@H](c2ccccc2)[C@H]1CNC(=O)c1ccccc1` reads -30.3%. The result for `Oc1ccc(/C=N/Nc2nccnc2Cl)c(O)c1` reads -20.7%. The result for `CCCNC(=O)C[C@@H]1CC[C@@H]2[C@H](COc3ccc(NC(=O)Nc4ccccc4F)cc3C(=O)N2C)O1` reads -38.3%.
